Most compounds without a hit are left out; they make up all but 0.74% or so of the library.
Tb PGK inh: T. brucei PGK inhibition | P07378 | PGK/GAPDH coupled, Kinase-Glo luminescence, 60 min | Potency, µM (top dose mostly 57.5 µM), for inactives: top-dose activity change, negative = inhibition, most hits filed as inhibitors | actives 0.043% (n = 380,000); note: nearly all actives have a fitted effect of over 60% in size
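Recombinant glycosomal PGK reaction used 1,3-bisphosphoglycerate generated in-well by GAPDH (100nM final) in 100mM TEA pH 7.6, 5mM MgCl2, 0.01% Tween-20. After 60 minutes at room temperature, ATP was read by Kinase-Glo Plus luminescence end-point.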
FEN1 inh: inhibitors of human flap endonuclease 1; AID 588795; Recombinant FEN1 flap cleavage, fluorescence, 15 min; Potency, µM (series often up to 114 µM), for inactives: top-dose activity change, negative = inhibition, usual class: inhibitors; actives 0.35% (n = 390,000); note: nearly all actives have a fitted effect of over 65% in size
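Concentration–response screening of FEN1 (10 nM): 15 min compound preincubation at room temperature, reaction started with 50 nM substrate and read at 0 and 15 min. Corrected, normalized data were fitted by a four-parameter Hill equation.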
BLM inh: inhibitors of human Bloom syndrome helicase BLM | recombinant BLM DNA unwinding, fluorescence dequenching | P54132 | actives 0.2% (n = 350,000) | Potency, µM (series often up to 56.1 µM), inactives show at the highest dose activity change, negative = inhibition, actives largely listed as inhibitors;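 note: plate controls were vehicle for no effect and no enzyme for full effect; nearly all actives have a fitted effect of over 35% in size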
APEX1 inh: blocks human APE1 abasic DNA cleavage. P27695. recombinant APE1, TAMRA/BHQ-2 abasic DNA cleavage fluorescence. Potency, µM (series often up to 65.8 µM), inactives show at the top dose activity change, negative = inhibition, usual class: inhibitors. actives 0.35% (n = 350,000);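 note: plate controls were vehicle for no effect and reference inhibitor for full effect; nearly all actives have a fitted effect of over 55% in size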
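APE1 at 0.75 nM final was preincubated with compound 15 min at room temperature, then 50 nM double-stranded THF abasic-site substrate (5'-TAMRA/3'-BHQ-2) was added. Fluorescence (ex 525/em 598 nm) was read kinetically; third-minus-first read gave activity.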
RECQ1 inh: blocks DNA unwinding by human RECQ1. P46063. RECQ1 DNA unwinding, red fluorescence kinetic read. Potency, µM (series often up to 57.3 µM), without a hit: top-dose activity, negative = inhibition, most hits filed as inhibitors. actives 0.54% (n = 240,000);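 note: plate controls were vehicle for no effect and no enzyme for full effect; nearly all actives have a fitted effect of over 30% in size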
Target sequence (P46063 whole entry, looked up): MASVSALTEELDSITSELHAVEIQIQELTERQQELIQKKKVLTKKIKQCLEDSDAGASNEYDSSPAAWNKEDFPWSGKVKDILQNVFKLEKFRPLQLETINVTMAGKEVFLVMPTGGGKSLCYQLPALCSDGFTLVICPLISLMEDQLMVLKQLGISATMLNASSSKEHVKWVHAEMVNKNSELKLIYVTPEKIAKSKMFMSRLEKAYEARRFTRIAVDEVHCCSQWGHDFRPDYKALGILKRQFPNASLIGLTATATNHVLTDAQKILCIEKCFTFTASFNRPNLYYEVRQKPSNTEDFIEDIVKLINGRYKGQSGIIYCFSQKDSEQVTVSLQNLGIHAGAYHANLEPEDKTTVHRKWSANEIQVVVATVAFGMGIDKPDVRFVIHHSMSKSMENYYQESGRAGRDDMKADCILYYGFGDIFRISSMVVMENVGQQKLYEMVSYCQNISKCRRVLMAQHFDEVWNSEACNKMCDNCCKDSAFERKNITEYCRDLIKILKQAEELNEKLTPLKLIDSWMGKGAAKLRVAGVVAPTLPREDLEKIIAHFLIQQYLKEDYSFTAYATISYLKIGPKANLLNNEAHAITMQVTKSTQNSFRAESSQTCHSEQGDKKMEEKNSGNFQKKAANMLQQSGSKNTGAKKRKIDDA
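RECQ1T1 50 nM; forked duplex (20 bp + 30-nt ss tails) 200 nM, ATP 2 mM final; pH 8.0, 2 mM MgCl2, 2.5 ug/ml poly(dI-dC); 15 min compound preincubation; discontinuous kinetic read over 2 h at RT.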
The depositor's hits bear a star; i = inactive; ? = inconclusive; · = not tested or not shown. Calls come from the whole dose curve; as a rule, active = well fitted curve in the direction sought with a large enough effect; inconclusive = small, poorly fitted or top-dose-only effect, or another doubt; inactive = no such curve, though single readings can be large; an effect the other way counts as inactive or inconclusive. Unless noted, % is set by controls: 0 for no effect and ±100 for the full control effect; potency is the fitted concentration of half-maximal effect.

SMILES	Tb PGK inh	FEN1 inh	BLM inh	APEX1 inh	RECQ1 inh
O=C(/C=C/c1ccco1)Nc1nc(-c2ccccn2)cs1	-10%	18µM*	-23%	1%	-1%
CCN(CC)CCOC(=O)c1ccc(NC(=O)CCCN2C(=O)S/C(=C/c3ccc(OC)cc3)C2=S)cc1	i	?	-7%	34µM*	·
Cc1c(N2C(=O)c3ccc4c5c(ccc(c35)C2=O)CC4)c(=O)n(-c2ccccc2)n1C	?	50µM*	14µM*	?	11µM*
CC(=O)Nc1ccc(NC2=C/C(=N/S(=O)(=O)c3cccs3)c3ccccc3C2=O)cc1	-17%	-13%	22µM*	7%	12%
CC(C)[C@H](NS(=O)(=O)c1cccc(Cl)c1)C(=O)OCC(=O)NC(=O)CN1CCCC1=O	-24%	-18%	·	13µM*	·
O=C(O)CCc1c2ccc(=O)c(O)c-2oc2c(O)c(O)ccc12	·	1.4µM*	·	·	·
Cc1ccc(C)c(OCc2nnc(N)s2)c1	2%	-1%	-3%	-3%	-3%
COc1ccc(C(=O)c2cn(Cc3ccc(F)cc3)c3c(F)cc(F)cc3c2=O)cc1	i	89µM*	-3%	·	·
CCOc1cc(/C=C2\N=C(SC)SC2=O)cc([N+](=O)[O-])c1OC(C)=O	-6%	50µM*	-2%	-9%	i
COCCCNC(=O)c1cc(C)nc2ccc(F)cc12	-9%	-1%	-4%	3%	-4%
Cc1nc2ccc(-c3nc4ccc(N)cc4[nH]3)cc2[nH]1	-4%	35µM*	-18%	?	-8%
COc1cc(/C=C2\SC(=O)N(c3cccc(Cl)c3)C2=O)cc([N+](=O)[O-])c1O	?	89µM*	-9%	2%	i
CCOC(=O)c1c(NC(C)=O)sc2c(OCC(O)CNC(C)(C)C)c(Br)ccc12 (stereo not given)	·	22µM*	-10%	?	7%
Cc1ccc(N=C2NC(=O)S/C2=C\c2ccco2)cc1	-13%	-22%	22µM*	3%	-8%
O=C1c2c(O)cc(O)cc2O[C@@]12c1c(cc(O)c3c1O[C@H](c1ccc(O)cc1)[C@@H](O)C3)O[C@@H]2c1ccc(O)cc1	-4%	50µM*	-6%	-2%	i
O=C(CCCCCNC(=O)c1ccccc1Br)N=Nc1c(O)[nH]c2ccccc12	-3%	-14%	-4%	25µM*	i
O=C(C[C@H]1C/C=C\C[C@H](NC(=O)OCC2c3ccccc3-c3ccccc32)C(=O)OC[C@H]2CCCN2C1=O)NCCO	2%	-14%	·	?	·
Nc1cccc2[nH]c(C(F)(F)F)nc12	-5%	56µM*	-9%	?	-3%
COc1c(O)cc2oc(-c3ccc(O)cc3)cc(=O)c2c1O	-2%	-7%	-15%	?	-3%
CC(=O)OC1CCC2(C)C(CCC3C2CC(=O)C2(C)C3CC(C(C(C)=O)C(C)=O)C2C(C)=O)C1 (stereo not given)	-2%	-14%	·	·	·
Nc1c(/C=C2/C=CC(=O)C(O)=C2)c(=O)nc2sc(CC(=O)N3CCOCC3)nn12	?	25µM*	·	·	·
CCOC(=O)CCCCCNC(=O)c1ccc(F)cc1F	i	14%	·	·	·
CCN1/C(=C/C=C/c2sc3ccccc3[n+]2CC)Sc2ccccc21	?	3%	32µM*	24µM*	·
CC[n+]1c(/C=C/Nc2ccccc2)sc2ccccc21	-6%	-9%	-1%	-7%	9%
Cc1c(/C=N\NC(=O)C2COc3ccc(C(C)(C)C)cc3O2)c2ccccc2n1C (stereo not given)	5%	-22%	-12%	-1%	28µM*
SMILES	Tb PGK inh	FEN1 inh	BLM inh	APEX1 inh	RECQ1 inh
Cc1n[nH]c(=S)n(NC(=O)/C=C/C(=O)Nn2c(=S)[nH]nc(C)c2=O)c1=O	?	45µM*	-7%	7.9µM*	-20%
COc1cc(NC(=S)NCCC(c2ccccc2)c2ccccc2)cc(OC)c1	4%	79µM*	-13%	7%	-19%
CCC(NC(=O)CN1CCN(C(=O)c2cccs2)CC1)c1ccc(C)cc1 (stereo not given)	-8%	0%	·	14%	·
COc1cc2oc(-c3ccccc3)cc(=O)c2cc1OC	·	·	7%	-4%	-6%
O=C1NC(=Nc2ccccc2)/C(=C/c2ccco2)S1	-7%	1%	-21%	-4%	-2%
O=C(Nc1ccc([N+](=O)[O-])cc1Cl)c1cc(Cl)ccc1O	-7%	?	3%	-24%	-5%
O=C(Nc1cccc(Cl)c1)c1cc(N=Nc2ccc([N+](=O)[O-])cc2Cl)ccc1O	·	-21%	18µM*	-3%	-5%
CCn1nc(C)cc1Nc1ccccc1	-16%	-6%	1%	15%	i
Cc1ccc(C(=O)O/N=C(\N)c2ccccn2)cc1	25µM*	-14%	2%	76%	·
C#CCOCCOCCOCCNc1nc(N2CCN(C(=O)CCCCCCCCCCNC(=O)Cn3cc(C[C@@H](C)O)nn3)CC2)nc(N2CCN(C(=O)CCCCCCCCCCNC(=O)Cn3cc(C[C@@H](C)O)nn3)CC2)n1	-13%	-18%	·	-44%	·
O=C(CCN1CCCCC1)Nc1ccc2c(c1)C(=O)c1ccc(NC(=O)CCN3CCCCC3)cc1C2=O	·	·	54%	-10%	i
Nc1cc2c3c(cccc3c1)C(=O)N(CCN1CCCC1)C2=O	-6%	25µM*	118%	?	?
CC(Sc1nc2sc3c(c2c(=O)n1-c1ccccc1)CCCC3)C(=O)O (stereo not given)	-2%	-3%	-3%	13%	-7%
COc1ccc(NC2CCCN(C(=O)c3csc(C(C)C)n3)C2)cc1OC (stereo not given)	-7%	1%	-7%	18%	·
CCC(=O)N1CCc2cc(CNC(=O)Nc3cc(Cl)ccc3C(=O)OC)ccc21	0%	-3%	-2%	·	·
CC1OC(OC2C(Oc3c(-c4ccc(O)cc4)oc4cc(O)cc(O)c4c3=O)OC(COC3O[C@@H](C)[C@H](O)[C@@H](O)C3O)C(O)C2O)C(O)C(O)C1O (stereo not given in full)	2%	-13%	·	14%	·
COC(=O)CSc1nc(SC)nc2c1sc1nc(-c3ccco3)c3c(c12)CC(C)(C)OC3	6%	-9%	·	·	·
CCn1c(CCNC(=O)c2ccc(F)cc2)nc2ccccc21	-6%	3%	6%	-2%	i
NC(=O)CSc1ncc2c(n1)-c1ccccc1N(Cc1ccccc1)S2(=O)=O	10%	20%	-3%	·	·
O=C1/C(=C\c2ccc(O)c(O)c2)SC(=S)N1Cc1ccccc1	-17%	?	-12%	-12%	·
